# Records with an inconclusive call do not appear. Entries that show only a call come without a potency. Some compounds were tested as several samples or in several runs, with calls that do not always agree. Calls of active or inactive are those of the source. Unless noted, calls come from the whole dose curve; as a rule, active = well fitted curve in the direction sought with a large enough effect; inconclusive = small, poorly fitted or top-dose-only effect, or another doubt; inactive = no such curve, though single readings can be large; an effect the other way counts as inactive or inconclusive.
# How the values were obtained:
# [1] = Identifying Small Molecule Inhibitors of Pancreatic Cancer Stem Cells (SN12C, Spheroid) (AID 1259360); details: Potency: SN12C spheroid viability; note: potency is the fitted concentration of half-maximal effect
# In short: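 Luminescent ATP readout (CellTiter-Glo) quantifies surviving cells after a 48 h drug incubation. Normalization uses DMSO wells as no inhibition and media-only wells as full inhibition; bortezomib served as positive control.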
# [2] = NS1 protein of Zika virus - qHTS assay to identify small molecule inhibitors in human HEK 293 cells (AID 1347053); note: series mostly up to about 46 µM; nearly all actives have a fitted effect of over 55% in size
# In short: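 TR-FRET signal from two anti-ZIKV NS1 antibodies quantified NS1 in HEK 293 cells 24 h after MR766 infection at MOI = 0.5; compounds were added 1 h before virus. Uninfected cells and infected cells defined the NS1 normalization range.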
# [3] = qHTS of pediatric cancer cell lines to identify multiple opportunities for drug repurposing: Primary screen for TC32 cells (AID 1347089); note: nearly all actives have a fitted effect of over 60% in size
# In short: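 Luminescent ATP read-out (CellTiter-Glo) of metabolically active TC32 cells after 48 h exposure. Concentration-response curves came from 11-point (MIPE, 0.78 nM–46 µM) or 8-point (NPC, 0.59 nM–46 µM) primary titrations; follow-up used 11 points.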
# [4] = Identifying Small Molecule Inhibitors of Pancreatic Cancer Stem Cells (SN12C, Adherent) (AID 1259358);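 note: cell survival measured after 48 h of compound exposure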
# In short: (§1)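 Spheroids grown 14 days in stem cell media on hydrogel-coated nonadherent plates; 2D lines seeded directly. Compounds added after 4 h attachment, 48 h at 37C, 5% CO2; CellTiter-Glo luminescence normalized to DMSO (no inhibition) and no-cell wells (full inhibition).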
# [5] = qHTS of pediatric cancer cell lines to identify multiple opportunities for drug repurposing: Primary screen for DAOY cells (AID 1347090); note: nearly all actives have a fitted effect of over 55% in size; note: potency is the fitted concentration of half-maximal effect
# In short: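 Viability measured as metabolically active cells via CellTiter-Glo luminescence following 48 hours of compound exposure, 11-point dilutions in confirmatory testing. 500-1,000 cells/well plated 5 hours before dosing; controls were DMSO and 2.3 µM bortezomib.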
# [6] = Identifying Small Molecule Inhibitors of Pancreatic Cancer Stem Cells (Panc1, Adherent) (AID 1259362); details: Potency: viability; note: potency is the fitted concentration of half-maximal effect
# In short: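 Endpoint: ATP-based luminescence, 48 h drug exposure. Bortezomib at 9.2 uM final as full-kill control; DMSO vehicle as negative control; activity normalized between vehicle and cell-free wells.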
# [7] = P-glycoprotein substrates identified in KB-8-5-11 adenocarcinoma cell line, qHTS therapeutic library screen (AID 1346987); note: nearly all actives have a fitted effect of over 65% in size; note: potency is the fitted concentration of half-maximal effect
# In short: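 Luminescence from CellTiter-Glo, read 5 min after addition, quantified survival of KB-8-5-11 (P-gp-overexpressing) cells exposed to compounds for 72 h. AC50 was derived from concentration-response curves.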
# [8] = Identifying Small Molecule Inhibitors of Pancreatic Cancer Stem Cells (A278, Adherent) (AID 1259361);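 note: viability read after 48 h compound exposure; nearly all actives have a fitted effect of over 35% in size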
# In short: as §1
# [9] = P-glycoprotein substrates identified in KB-3-1 adenocarcinoma cell line, qHTS therapeutic library screen (AID 1346986); note: nearly all actives have a fitted effect of over 60% in size
# In short: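 In 1536-well format, 500 cells/well received pinned compound titrations and were incubated 72 h, 5% CO2. Viability was read by CellTiter-Glo; cytotoxic if AC50 < 10 uM and efficacy >50%.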
# [10] = Natriuretic polypeptide receptor (hNpr1) antagonism - Pilot counterscreen GloSensor control cell line (AID 1347045; calls by dose curve; note: series mostly up to about 38 µM)
# In short: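 Cells were first seeded and incubated overnight at 37C, then loaded with 2% GloSensor substrate for 2 h. Compounds were added for 30 min at room temperature, followed by a baseline read, 50 uM SNP and a final read after 20 min.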
# [11] = target: Atrial natriuretic peptide receptor 2 (Homo sapiens) (UniProt P20594); test: Natriuretic polypeptide receptor (hNpr2) antagonism - Pilot subtype selectivity assay (AID 1347050; calls by dose curve)
# Atrial natriuretic peptide receptor 2 (Homo sapiens), sequence (P20594 whole entry, looked up): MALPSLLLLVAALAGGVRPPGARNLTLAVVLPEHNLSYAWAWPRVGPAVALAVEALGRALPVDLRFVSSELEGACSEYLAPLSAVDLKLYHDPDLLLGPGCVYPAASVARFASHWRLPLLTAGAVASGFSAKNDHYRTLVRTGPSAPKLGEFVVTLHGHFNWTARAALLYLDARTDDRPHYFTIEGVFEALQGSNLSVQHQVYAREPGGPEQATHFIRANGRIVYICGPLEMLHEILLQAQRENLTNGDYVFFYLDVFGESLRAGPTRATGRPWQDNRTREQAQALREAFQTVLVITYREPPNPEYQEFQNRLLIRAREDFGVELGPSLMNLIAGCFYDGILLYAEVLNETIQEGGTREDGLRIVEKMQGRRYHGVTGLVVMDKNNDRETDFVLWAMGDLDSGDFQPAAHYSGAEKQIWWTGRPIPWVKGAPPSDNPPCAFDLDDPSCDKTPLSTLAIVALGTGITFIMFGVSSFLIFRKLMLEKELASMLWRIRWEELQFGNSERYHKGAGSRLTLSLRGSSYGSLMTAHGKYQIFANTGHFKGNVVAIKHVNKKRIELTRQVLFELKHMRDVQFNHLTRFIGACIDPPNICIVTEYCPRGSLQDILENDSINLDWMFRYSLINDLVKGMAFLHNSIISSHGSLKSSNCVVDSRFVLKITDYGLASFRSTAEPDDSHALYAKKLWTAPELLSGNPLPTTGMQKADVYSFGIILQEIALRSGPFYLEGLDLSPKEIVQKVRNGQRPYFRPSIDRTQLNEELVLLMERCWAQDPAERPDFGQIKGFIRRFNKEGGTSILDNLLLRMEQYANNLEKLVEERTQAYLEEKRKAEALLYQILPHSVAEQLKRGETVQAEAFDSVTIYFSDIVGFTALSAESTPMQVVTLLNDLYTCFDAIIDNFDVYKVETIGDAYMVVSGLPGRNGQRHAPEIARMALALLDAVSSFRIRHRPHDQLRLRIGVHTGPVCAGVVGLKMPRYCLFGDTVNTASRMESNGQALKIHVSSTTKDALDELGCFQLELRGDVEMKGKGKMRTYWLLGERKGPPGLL
# In short: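 Luminescence from a genetically encoded cGMP luciferase biosensor in hNpr2-expressing HEK293 cells is read before and 20 min after adding 1 nM hNppC. Test compounds, in interplate 1:5 titrations, are added 30-50 min ahead of the agonist.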
# [12] = target: Parathyroid hormone/parathyroid hormone-related peptide receptor (Homo sapiens) (UniProt Q03431); test: qHTS for PTHR1 Agonists: Optimization Screen against the NCGC LOPAC library (AID 1347079);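 note: GloSensor cAMP luminescence in HEK-293 GP2 cells expressing human PTHR1 with IBMX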
# Parathyroid hormone/parathyroid hormone-related peptide receptor (Homo sapiens), sequence (Q03431 whole entry, looked up): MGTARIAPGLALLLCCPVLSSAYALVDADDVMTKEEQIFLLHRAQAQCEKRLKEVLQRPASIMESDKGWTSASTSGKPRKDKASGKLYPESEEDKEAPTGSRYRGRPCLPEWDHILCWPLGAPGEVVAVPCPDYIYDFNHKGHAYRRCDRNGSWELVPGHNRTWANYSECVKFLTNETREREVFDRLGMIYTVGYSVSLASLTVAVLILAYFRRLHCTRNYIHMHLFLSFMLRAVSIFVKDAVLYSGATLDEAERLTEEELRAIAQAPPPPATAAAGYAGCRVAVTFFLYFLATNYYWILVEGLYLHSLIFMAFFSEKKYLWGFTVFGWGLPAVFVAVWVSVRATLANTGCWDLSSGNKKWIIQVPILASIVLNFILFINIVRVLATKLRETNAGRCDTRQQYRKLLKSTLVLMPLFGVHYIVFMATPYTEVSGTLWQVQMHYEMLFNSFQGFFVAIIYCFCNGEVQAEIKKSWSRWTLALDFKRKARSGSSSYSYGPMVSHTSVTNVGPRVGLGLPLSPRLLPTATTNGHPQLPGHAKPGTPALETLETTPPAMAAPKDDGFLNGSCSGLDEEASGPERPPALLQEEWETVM
# In short: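 HEK-293 GP2 cells, PTHR1 + GloSensor cAMP; 3000 cells/well, o/n. Luciferin + IBMX 0.5mM each (stock), 1 hr 37C. Cpd titration, 1 hr 37C. Lum after 15 min RT. Ctrl M-PTH(1-15) top 10uM.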
# [13] = target: Atrial natriuretic peptide receptor 1 (Homo sapiens) (UniProt P16066); test: Natriuretic polypeptide receptor (hNpr1) antagonism - Pilot screen (AID 1347049; calls by dose curve;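 note: agonist-evoked cGMP luminescence read 20 min after hNppA addition; series mostly up to about 58 µM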)
# Atrial natriuretic peptide receptor 1 (Homo sapiens), sequence (P16066 whole entry, looked up): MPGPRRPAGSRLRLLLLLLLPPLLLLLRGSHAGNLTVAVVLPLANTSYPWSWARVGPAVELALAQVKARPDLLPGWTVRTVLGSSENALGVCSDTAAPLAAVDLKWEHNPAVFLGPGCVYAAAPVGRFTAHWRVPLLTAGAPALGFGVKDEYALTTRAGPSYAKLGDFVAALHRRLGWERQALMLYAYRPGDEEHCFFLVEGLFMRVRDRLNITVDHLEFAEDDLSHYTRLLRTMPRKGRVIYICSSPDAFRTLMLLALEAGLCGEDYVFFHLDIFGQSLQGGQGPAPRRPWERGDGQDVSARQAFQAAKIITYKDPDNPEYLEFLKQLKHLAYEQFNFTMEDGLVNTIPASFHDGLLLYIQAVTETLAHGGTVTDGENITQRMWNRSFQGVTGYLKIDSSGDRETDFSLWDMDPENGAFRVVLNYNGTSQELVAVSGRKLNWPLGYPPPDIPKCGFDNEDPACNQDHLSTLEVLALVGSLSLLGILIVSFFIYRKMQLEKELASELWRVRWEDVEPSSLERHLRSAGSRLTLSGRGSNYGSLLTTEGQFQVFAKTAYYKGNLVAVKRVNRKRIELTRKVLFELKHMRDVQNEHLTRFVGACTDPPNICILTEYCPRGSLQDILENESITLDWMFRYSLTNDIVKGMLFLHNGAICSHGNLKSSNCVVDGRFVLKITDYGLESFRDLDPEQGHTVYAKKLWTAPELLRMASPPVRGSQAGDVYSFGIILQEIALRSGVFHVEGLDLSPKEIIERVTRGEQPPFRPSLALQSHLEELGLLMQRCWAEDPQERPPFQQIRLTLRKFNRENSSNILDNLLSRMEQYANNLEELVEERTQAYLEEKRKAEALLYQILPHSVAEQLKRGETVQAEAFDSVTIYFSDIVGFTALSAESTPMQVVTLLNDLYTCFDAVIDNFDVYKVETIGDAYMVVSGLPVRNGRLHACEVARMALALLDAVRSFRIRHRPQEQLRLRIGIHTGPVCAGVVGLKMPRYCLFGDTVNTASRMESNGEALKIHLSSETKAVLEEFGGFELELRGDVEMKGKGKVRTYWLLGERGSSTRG
# In short: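 cGMP-sensor HEK293/hNpr1 cells, 1500/well, plated overnight at 37C. 2% GloSensor reagent, 2 h RT. Compound (23 nL pin transfer) 30 min RT, baseline luminescence pre-read. 0.1 nM hNppA, 20 min RT, post-read.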
structure (smiles),measurement,setting,value
OCCC#Cc1nc(-c2ccc(F)cc2)c(-c2ccncc2)n1CCCc1ccccc1,Potency,[1],20.9 µM (active)
same,Potency,[2],inactive
same,Potency,[3],inactive
O=C(Nc1cccnc1)N1CCC(Cc2cccc(Oc3ccc(C(F)(F)F)cn3)c2)CC1,Potency,[4],inactive
same,Potency,[1],inactive
same,Potency,[3],inactive
same,Potency,[5],14.8 µM (active)
CC1(C)Cc2c(-c3ccccc3)c(-c3ccc(Cl)cc3)c(CC(=O)O)n2C1,Potency,[4],inactive
same,Potency,[1],inactive
same,Potency,[3],inactive
NC(=O)C1CCCc2c1[nH]c1ccc(Cl)cc21 (stereo not drawn),Potency,[4],inactive
same,Potency,[1],inactive
same,Potency,[6],inactive
same,Potency,[7],inactive
same,Potency,[3],inactive
same,Potency,[5],inactive
COc1c(Cl)cc2c([nH]c3cnccc32)c1NC(=O)c1cccnc1C,Potency,[4],inactive
same,IC50 (viability decrease),[8],inactive
same,Potency,[9],inactive
same,Potency,[7],inactive
same,Potency,[2],inactive
Nc1ncnc2nc(-c3ccc(N4CCOCC4)nc3)cc(-c3cccc(Br)c3)c12,Potency,[4],inactive
same,IC50 (viability decrease),[8],26.4 µM (active)
same,Potency,[6],inactive
same,Potency,[9],inactive
same,outcome,[10],inactive
same,Potency,[11],inactive
same,Potency,[2],inactive
same,outcome,[12],inactive
same,Potency,[3],inactive
CN(C)C(=O)c1ccc(S(=O)(=O)c2ccc(NC(=O)[C@@](C)(O)C(F)(F)F)c(Cl)c2)cc1,Potency,[4],inactive
same,Potency,[3],inactive
same,Potency,[5],18.7 µM (active)
C/C(=C\C(=O)Nc1ccccc1C(=O)O)c1ccc2ccccc2c1,Potency,[1],inactive
same,Potency,[6],inactive
CC(C)(N)C(=O)N[C@H](COCc1ccccc1)C(=O)N1CCC2(CC1)CN(S(C)(=O)=O)c1ccccc12,Potency,[1],inactive
same,Potency,[7],inactive
same,Potency,[3],inactive
same,Potency,[5],inactive
C[C@]12CCC(=O)C=C1CC[C@@H]1[C@@H]2[C@@H](O)C[C@@]2(C)[C@H]1CC[C@]2(O)C(=O)CO,Potency,[1],inactive
same,Potency,[6],inactive
same,outcome,[13],inactive
same,Potency,[11],inactive
same,Potency,[2],inactive
same,outcome,[12],inactive
same,Potency,[3],inactive
same,Potency,[5],inactive
NC(=O)c1ccc(-c2nc(-c3ccc4c(c3)OCCO4)c(-c3ccccn3)[nH]2)cc1,Potency,[4],inactive
same,Potency,[3],inactive
same,Potency,[5],inactive
CN(C)c1ccc(Nc2nc(N)n(C(=O)c3c(F)cccc3F)n2)cc1,IC50 (viability decrease),[8],16.6 µM (active)
same,Potency,[2],inactive
Cc1ccnc(NS(=O)(=O)c2ccc(NC(=O)Nc3ccc(S(=O)(=O)Nc4nccc(C)n4)cc3)cc2)n1,Potency,[1],18.7 µM (active)
same,Potency,[6],0.0235 µM (active)
same,Potency,[9],inactive
same,Potency,[7],14.8 µM (active) and inactive
same,Potency,[3],inactive
same,Potency,[5],inactive
Cc1cc(-c2nnc3n2CCCCC3)c(C)n1-c1ccc(F)cc1,Potency,[1],inactive
O=C(Nc1ccc(F)c(C(F)(F)F)c1)Nc1nnc(-c2ccncc2)s1,Potency,[4],inactive
same,IC50 (viability decrease),[8],14.8 µM (active)
same,Potency,[2],inactive
same,Potency,[3],inactive
c1ccc(-c2nn3c(c2-c2ccnc4cc(OCCN5CCOCC5)ccc24)CCC3)nc1,Potency,[4],inactive
same,Potency,[6],inactive
same,Potency,[9],inactive
same,Potency,[2],inactive
same,Potency,[3],inactive
same,Potency,[5],inactive
COCC(=O)NCC=Cc1ccc2ncnc(Nc3ccc(Oc4ccc(C)nc4)c(C)c3)c2c1,IC50 (viability decrease),[8],20.9 µM (active)
same,Potency,[3],inactive
CCOc1ccc(Cc2cc([C@@H]3O[C@H](CO)[C@@H](O)[C@H](O)[C@@H]3O)ccc2Cl)cc1,Potency,[1],inactive
same,Potency,[7],inactive
same,Potency,[3],inactive
CS(=O)(=O)Oc1ccc2c(NC(N)=O)c(C(=O)c3ccc(Cl)cc3Cl)oc2c1,Potency,[4],inactive
same,Potency,[1],inactive
same,Potency,[3],inactive
same,Potency,[5],14.8 µM (active)

# Source: PubChem BioAssay (NCATS)
